The values below come from PubChem BioAssay AID618 (Sanford-Burnham Center for Chemical Genomics, 2007).

About 540 (0.62%) of roughly 87,000 compounds were called active. How the calls were made is not given here. Many of the other results were omitted from the sample, so actives are more common in it than they were. Entries with a potency or affinity are not part of this list.

This test can be described thus: MT1-MMP gene expression reporter suppression – cell-based, luciferase reporter, luminescence (AID 618).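 Further: actives suppress MT1-MMP promoter-driven transcription so potencies describe inhibitors.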 The conditions noted are these: MT1-MMP promoter luciferase reporter cells. A general note: In a reporter assay the amount or activity of a reporter protein is the signal.
`COc1cccc(-c2nnn(CCC(=O)O)n2)c1`: the result was inactive.

For `COc1cccc(C(=O)Nc2ccc(C(=O)O)cc2)c1`, the molecule was called inactive. Consider `Cc1c(C(=O)N2CCOCC2)sc2nc(-c3ccccc3)cn12`, for which the outcome was inactive. In the case of `Brc1ccc(NC2=Nc3ccccc3CC2)cc1`, the result was inactive.

`Cc1ccc2c(c1)c1c3n2CCN(C(=O)C2CC2)C3CCC1` (stereo unspecified): the call was inactive. For the molecule `CCC(=O)Nc1ccc2oc(-c3ccccc3Br)nc2c1`, the molecule was classed as inactive. Consider `COc1ccc(-c2cc(N)n(S(=O)(=O)c3c(F)c(F)c(F)c(F)c3F)n2)cc1OC`, for which the result was active.

`c1ccc(Nc2ccccc2Nc2ccccn2)nc1`: the molecule was called inactive. Regarding `CC(C)Oc1ccccc1C1CC(=O)Nc2cc3c(cc21)OCO3` (stereo unspecified), the molecule was called active. The result for `COC(=O)[C@@H]1C[C@@]2(O)[C@H](O)[C@H](O)[C@H](O)C[C@H]2N1Cc1c(F)cccc1Cl` reads “inactive”; that for `CCCCCn1c(=O)[nH]c2cc(C(=O)O)ccc2c1=O`, “inactive”. Consider `CCC(=O)c1ccc(OCCSc2ncccn2)cc1`, for which the outcome was inactive. As for `Cc1nnc(NCCc2ccccc2)[nH]c1=O`, the result was inactive. For the molecule `COc1cccc(-c2cn3nc4c(nc3n2)CCCC4)c1`, the call was active. Take `Nc1nc(-c2cccc(Br)c2)cs1`: the outcome was inactive. For `c1c2c(cc3sc(N4CCOCC4)nc13)OCCO2`, the molecule was classed as active. As to `COc1cccc(C(=O)Nc2ccc(NC(C)=O)cn2)c1`, the molecule was called inactive. In the case of `Cn1c(-c2ccc(F)cc2)cnc1SCC(=O)N1CCCCC1`, the call was inactive. Turning to `c1ccc(C2=Nc3ccccc3OC2)cc1`, the outcome was inactive. With `CCN(CC)c1ccc2cc(-c3nnc(-c4ccccc4)o3)c(=O)oc2c1`, the molecule was called inactive. On to `CCOC(=O)CNC(=O)c1cc(-c2ccc3c(c2)OCCO3)oc1C`, for which the molecule was called inactive. In the case of `OCCN1CCN(CCCN2c3ccccc3Sc3ccc(C(F)(F)F)cc32)CC1`, the outcome was active. With `CC(=O)CSc1nnc(-c2ccc3c(c2)OCO3)o1`, the call was inactive. Take `CCOc1ccc(-c2nc(-c3ccccc3)no2)cc1OCC`: the molecule was classed as inactive.

Regarding `COc1ccc(C(=O)Nn2cnnc2)c(OC)c1`, the molecule was called inactive. The result for `Cc1cc(C(=O)CSc2nnc(-c3ccccc3F)o2)c(C)n1Cc1cccs1` reads “inactive”; that for `CC(C)C(=O)N(Cc1cc2ccccc2[nH]c1=O)C(C)C`, “inactive”. As for `CCCn1c(C)cc(-c2csc(N)n2)c1C`, the molecule was called inactive.

For the molecule `COc1ccc(CC(C(=O)Nc2cc(C)ccc2C)/C(N)=N/O)cc1` (stereo unspecified), the molecule was called inactive. As for `O=C(CN1C(=O)c2ccccc2S1(=O)=O)Nc1cccnc1`, the result was inactive. As to `Clc1ccc2c(c1)C1OCCC1C(c1ccco1)N2` (stereo unspecified), the molecule was classed as inactive. Take `Nc1nonc1C(=O)NCCNCc1ccccc1OCc1ccccc1F`: the call was inactive.

With `O=C(Oc1ccc(Br)cc1)c1cncc(Br)c1`, the call was inactive.

With `O=C(NCC1COc2ccccc2O1)c1c[nH]c2ccc(S(=O)(=O)N3CCOCC3)cc2c1=O` (stereo unspecified), the molecule was classed as inactive. In the case of `CCOC(=O)N1CCN(c2nc(-c3ccc(OC)cc3)no2)CC1`, the call was inactive.

Turning to `COc1ccc(NS(=O)(=O)c2cc(OC)ccc2NC(=O)c2cc(C)oc2C)cc1`, the molecule was called active. As to `Cn1cccc1Cc1nnc(SCC(=O)N2CCc3ccccc32)n1-c1ccc(F)cc1`, the outcome was inactive.

In the case of `COc1ccc(-c2cc3nc(C)cc(C)n3n2)cc1`, the molecule was classed as inactive. Consider `CC(C)Cc1ccc(S(=O)(=O)N2CCOCC2)cc1`, for which the molecule was called inactive.

As for `Fc1cccc(-c2cc3nc4c(c(N5CCN(c6cnccn6)CC5)n3n2)CCCC4)c1`, the result was inactive.

`Cc1cccc(C)c1Nc1nc2ccccc2o1`: the call was inactive. For the molecule `CC(C)NC(=O)c1c2c(nc3ccccc13)CCCC2`, the result was inactive. To `O=C(N1CCN(c2ccccn2)CC1)N1c2ccccc2Sc2ccccc21` belongs “active”. As to `O=C(COc1ccc(Cl)cc1Cl)Nc1ccc(Cl)cn1`, the molecule was called inactive.

`Cc1nc2nc(-c3ccccc3)cn2nc1C`: the molecule was classed as inactive.

In the case of `Cc1ccc(C(=O)Nc2nc3ccccc3s2)s1`, the call was inactive. Consider `CC1CN/C(=C\C(=O)c2ccc(Cl)cc2)C(=O)N1` (stereo unspecified), for which the call was inactive. The result for `Cc1ccc(NC(=O)N2CCOCC2)c(C)c1` reads “inactive”; that for `Cc1cccc(OCCn2c(=O)sc3ccccc32)c1`, “inactive”. `COc1ccc2c(c1)C(C)=CC(C)(C)N2C(=O)CN1C(=O)CCC1=O`: the result was inactive.

In the case of `Cc1cc(C(=O)CSc2nc3ccc(Cl)cc3[nH]2)c(C)n1CC1CCCO1` (stereo unspecified), the result was inactive. On to `Cc1nn(C)c(C)c1CN(C)C(=O)c1cc2n(n1)C(C(F)(F)F)CC(c1cccs1)N2` (stereo unspecified), for which the result was inactive. Consider `COc1ccc(N(C)S(=O)(=O)c2ccc3c(c2)oc(=O)n3C)cc1`, for which the outcome was inactive. In the case of `COCCn1nnnc1C(c1ccc(OC)cc1OC)N1CCN(c2ccccc2F)CC1` (stereo unspecified), the call was inactive. Take `O=C(c1cccs1)N1CCN(S(=O)(=O)N2CCCCC2)CC1`: the molecule was called inactive. Regarding `Cc1noc(C)c1CSc1nnc2scc(-c3ccc(Cl)cc3)n12`, the molecule was classed as inactive. In the case of `c1ccc2nc(-c3nc4ccccc4[nH]3)ccc2c1`, the molecule was called active. Consider `CC(=O)c1cnc2cc(-c3ccc(Cl)cc3)nn2c1C`, for which the molecule was called inactive.

With `Cc1cnc(NC(=O)COc2ccccc2)s1`, the result was inactive. Turning to `c1ccc(-n2nnnc2SCc2ccccn2)cc1`, the result was inactive. For `Nc1nnnn1/N=C/c1cccc(OCc2ccccc2Cl)c1`, the molecule was called inactive. In the case of `CC(C)CNC(=O)CSc1ccc(Cl)cc1`, the call was inactive. For `O=C(CN1C(=O)C2C3C=CC(C3)C2C1=O)N1CCc2ccccc2C1` (stereo unspecified), the outcome was inactive.

`Cc1ccc2c(c1)c1c3n2CCN(C(=O)Cn2c(-c4ccccc4)noc2=O)C3CCC1` (stereo unspecified): the molecule was called inactive. Regarding `CCn1c(SCC(=O)NCC(=O)Nc2ccc(F)cc2)nnc1-c1cccs1`, the call was inactive. As to `O=C(Nc1cccc(-c2cnc3ccccc3n2)c1)c1ccco1`, the call was inactive. On to `CCOC(=O)N1CCN(C(=O)c2ccc3nc(N4CCC(C)CC4)sc3c2)CC1`, for which the result was inactive.

Regarding `CC(C)OC(=O)C(C)Oc1ccc(C(=O)NCCc2ccccc2)cc1` (stereo unspecified), the molecule was called inactive. As for `CCC(=O)Nc1ccc(NC(=O)c2cccc(OC)c2)nc1`, the molecule was called inactive. Take `Cc1c(C(=O)N2CCOCC2)[nH]c2c1C(=O)CC(c1ccccc1Cl)C2` (stereo unspecified): the call was inactive. In the case of `CCOC(=O)C1C2C=CC3(CN(CCc4ccccc4)C(=O)C13)O2` (stereo unspecified), the call was inactive. As to `CC1CCN(S(=O)(=O)c2ccc3c(c2)C(=NO)c2cc(S(=O)(=O)N4CCC(C)CC4)ccc2-3)CC1`, the molecule was called inactive.

For `Cc1nnc(NC(=O)c2sc3ccccc3c2Cl)s1`, the result was active. Turning to `COc1ccc(CC(=O)N2CCC(Nc3nc4ccccc4n3Cc3ccc(F)cc3)CC2)cc1`, the outcome was inactive. For the molecule `O=C(Nc1ccc(-c2nc3cc(Cl)ccc3o2)cc1)C1CCCO1` (stereo unspecified), the outcome was inactive. To `Nc1ccc(-c2cnc(-c3ccc(N)cc3)nc2)cc1` belongs “inactive”.
